The structures appear in SMILES notation. The source made the active and inactive calls. No rule for the calls is given here.

The assay addresses Dual specificity protein kinase CLK1 (Homo sapiens) (UniProt P49759). Kind of assay: ligand-induced CLK1 melting temperature shift – biophysical, recombinant human kinase, DSF (AID 382). Conditions: Recombinant CLK1, thermal shift (DSF), buffer 10 mM HEPES, stronger effect = higher value.
Where [1] appears, read: measured here: replicate experiment 2, at 10 µM, run 2, protein 2 µM, NaCl 150 mM.

Chain of Dual specificity protein kinase CLK1 (Homo sapiens) (P49759 whole entry, looked up): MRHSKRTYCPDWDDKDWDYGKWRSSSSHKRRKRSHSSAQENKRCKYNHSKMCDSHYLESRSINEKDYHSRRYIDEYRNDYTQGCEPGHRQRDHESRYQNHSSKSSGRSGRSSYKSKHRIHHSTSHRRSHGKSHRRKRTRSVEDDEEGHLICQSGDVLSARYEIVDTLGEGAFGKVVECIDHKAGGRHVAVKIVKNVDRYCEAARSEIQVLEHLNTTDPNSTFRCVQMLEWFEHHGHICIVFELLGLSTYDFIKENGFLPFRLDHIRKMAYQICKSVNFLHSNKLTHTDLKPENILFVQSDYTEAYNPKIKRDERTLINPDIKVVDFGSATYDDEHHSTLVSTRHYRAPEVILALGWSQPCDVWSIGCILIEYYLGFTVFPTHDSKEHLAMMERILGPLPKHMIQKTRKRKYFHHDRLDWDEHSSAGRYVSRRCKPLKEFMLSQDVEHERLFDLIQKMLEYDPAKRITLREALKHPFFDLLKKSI

In the case of `N#C/C(=C1\Nc2ccccc2S1)c1ccnc(NCCc2cccnc2)n1`, the Tm shift (at 10 µM, protein 2 µM, pH 7.5, NaCl 150 mM, with 50 µM L-Arg/L-Glu (1:1)) was 5.9 Celsius (active).

Turning to `Cc1c2ccncc2c(C)c2c1[nH]c1ccccc12`, for the setting “at 10 µM, protein 2 µM, pH 7.5, NaCl 150 mM, with 50 mM Arg/Glu”, the Tm shift is 3.3 Celsius (active).

For the compound `CCn1cnc2c(Nc3cccc(Cl)c3)nc(N[C@@H]3CCCC[C@@H]3N)nc21`, under setting [1], the Tm shift was found to be 4.5 Celsius.

Take `COc1ccc2c(c1)/C(=C/c1cnc[nH]1)C(=O)N2`: the Tm shift under setting [1] is 3.4 Celsius.

The values above are taken from PubChem BioAssay AID382 (SGCOxCompounds, 2006).
